From PubChem BioAssay AID488841 (Sanford-Burnham Center for Chemical Genomics, 2010)
About 380 (27%) of roughly 1,400 compounds were called active.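 The calls were made as follows: active = mean inhibition above 50% across duplicate retests at 10 µM; inactive = the rest.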 The list shows a part of the results.

Assay: inhibition of NALP1/ASC/caspase-1 reporter signal in yeast, confirmation, NALP1 inhibitor project, S. cerevisiae, luminescence, single concentration (AID 488841);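 also: plate controls were DMSO in galactose medium for no effect and cells in plain SD medium for full effect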
Conditions: S. cerevisiae NALP1/ASC/Caspase-1 reporter, beta-gal luminescence; at 10 µM; hits give high values
With Cc1cc(C(C)(C)C)cc(C)c1S(=O)(=O)N1CC(=O)Nc2ccccc21 the inhibition was 38.6% (inactive). In the case of Clc1ccc2c(N/N=C/c3cccc(Br)c3)ccnc2c1, the inhibition is reported as 42.9% (inactive). In the case of CCn1nccc1C(=O)Nc1ccc(Cl)cn1, the inhibition is reported as 35.4% (inactive). For CCOc1ccc(OCCSc2nc3ccccc3o2)cc1, the inhibition was 42.4% (inactive). For N#Cc1cnn(-c2ncnc3sc4c(c23)CCCC4)c1N, the inhibition was 33.3% (inactive). For Cc1ccc(Nc2nc(N)c([N+](=O)[O-])c(NCc3ccco3)n2)cc1C, the inhibition was 60.3% (active). With N#CC(C#N)=c1ccc2c(c1)N1C3=C(CCCC3)CC3CCCCC31N=2 (stereo not given) the inhibition was 7.95% (inactive). For COc1ccc(OCCCC(=O)Oc2ccc(OC)cc2)cc1, the inhibition was 42.6% (inactive). With COc1ccc(/C=N\NC(=O)c2cc(OCC(F)(F)F)ccc2OCC(F)(F)F)cc1 the inhibition was 25.5% (inactive). For CCN(CC)CCCOc1ccc(Cl)c(Cl)c1, the inhibition was 44.2% (inactive). For Cc1c(NC(=O)c2cc3c(s2)-c2ccccc2OC3)cccc1[N+](=O)[O-], the inhibition was 34.7% (inactive). For Cc1ccc(/C=N/NC(=O)c2ccc3nc[nH]c3c2)o1, the inhibition was 31.1% (inactive). With CCOC(=O)c1ccc(N2C(=O)C=CC2=O)cc1 the inhibition was 89% (active). For CCCOc1ccc(C(=O)c2nc3c(n2O)CCCCC3)cc1, the inhibition was 22.7% (inactive). In the case of CN(C=[N+](C)C)c1cccc2c1C(=O)c1ccccc1C2=O, the inhibition is reported as 37% (inactive). With O=S(=O)(/C=C/c1ccccc1)NC1CCCCCCC1 the inhibition was 61.6% (active). For CCOc1cccc(N2C(=O)CC(N3CCN(c4ccc(S(=O)(=O)CC)cc4)CC3)C2=O)c1 (stereo not given), the inhibition was 30.9% (inactive). In the case of COc1cccc(F)c1C(C[N+](=O)[O-])c1c(N)n(C)c(=O)n(C)c1=O (stereo not given), the inhibition is reported as 89.5% (active). In the case of COc1ccc(/C=C(/C(=O)c2cccs2)N2C=CC=CC2=C(C#N)C#N)cc1, the inhibition is reported as 38.4% (inactive). With CC(=O)OCC(=O)[C@H]1CC[C@H]2[C@@H]3CC=C4C[C@@H](O)CC[C@]4(C)[C@H]3CC[C@]12C the inhibition was 4.15% (inactive). For COc1cc(/C=C/C(=O)Nc2ccc(C)cc2)cc(OC)c1OC, the inhibition was 33.6% (inactive). For NS(=O)(=O)c1ccc(NC(=O)COC(=O)c2cn(-c3ccccc3)nc2-c2ccc(F)cc2)cc1, the inhibition was 18.7% (inactive). In the case of COc1ccc(NC(=O)c2ccc(C)cc2)c(OC)c1, the inhibition is reported as 37.7% (inactive). With CNc1ccc(/C=C/C(=O)c2ccc3c(c2)OCCO3)cc1[N+](=O)[O-] the inhibition was 52.8% (active). With CC(C)Oc1ccc(OCCNC2CCCC2)cc1 the inhibition was 35.8% (inactive). With CC(C)(C)c1cc2cccnc2n1Cc1cccc(Cl)c1 the inhibition was 35.9% (inactive). For CCCN(Cc1nc(-c2ccc(Cl)cc2)no1)CC1CCCO1 (stereo not given), the inhibition was 53.1% (active). With C=C(C(=O)c1ccccc1)C(C)C(=C)C(=O)c1ccccc1 the inhibition was 59.5% (active). For COc1cc2ccccc2c2c1CCCC2=O, the inhibition was 27.6% (inactive). With COc1ccc(CCN(C)C2CC(=O)N(c3ccccc3)C2=O)cc1OC (stereo not given) the inhibition was 45% (inactive). For COc1ccc(S(=O)(=O)N2CCOC2CNC(=O)C(=O)NCCCN2CCOCC2)cc1C (stereo not given), the inhibition was 36.4% (inactive). For Cc1cccc(Oc2nc(CN3CCOCC3)nc3sc4c(c23)CCCC4)c1, the inhibition was 51.5% (active). For c1ccc(COc2ccc(OCCN3CCCCC3)cc2)cc1, the inhibition was 35.1% (inactive). In the case of O=C1/C(=C\c2cccnc2)CN(Cc2ccccc2)C/C1=C\c1cccnc1, the inhibition is reported as 22.2% (inactive). In the case of Cc1cc(C)c(S(=O)(=O)Nc2cc(SCC(=O)O)c(O)c3ccccc23)cc1C, the inhibition is reported as 22.2% (inactive). In the case of CCCCNCCOCCOc1ccc(Cl)cc1Br, the inhibition is reported as 48% (inactive). For Cn1c(SCC(=O)NC(c2ccccc2)c2ccccc2)nnc1-c1cccs1, the inhibition was 34% (inactive). In the case of S=C(NCCc1ccccc1)Nc1ccc(Br)cc1, the inhibition is reported as 70.2% (active). In the case of O=C(O)C1(c2ccccc2)CCN(S(=O)(=O)c2ccc(Br)cc2)CC1, the inhibition is reported as 32.4% (inactive). For Cc1ccc(CC(=O)Nc2ccccc2-c2ccccc2)cc1C, the inhibition was 35.9% (inactive). With O=C(O)Cn1nc(-c2ccccc2)oc1=O the inhibition was 27.4% (inactive). In the case of COc1ccc(NC(=S)SC)cc1OC, the inhibition is reported as 52.4% (active). For Cc1c(-c2ccccc2)[n+](=O)c2c(n1[O-])CCC2, the inhibition was 22.1% (inactive). With COc1ccc(C(=O)c2c(C(F)(F)F)oc3c2C(=O)c2ccccc2C3=O)cc1 the inhibition was 22.6% (inactive). With CN(C)CCN(C(=O)/C=C/c1cccs1)c1nc2ccc(F)cc2s1 the inhibition was 72.1% (active). For O=C(Nc1ccc2nc3ccccc3nc2c1)c1ccccc1, the inhibition was 70.2% (active). With Cc1ccc(NC(=O)c2cccc(S(=O)(=O)N(C)c3ccccc3)c2)cc1S(=O)(=O)N1CCOCC1 the inhibition was 28.9% (inactive). For CCCCCCOc1ccc(OC(=O)c2ccncc2)cc1, the inhibition was 24.9% (inactive). In the case of CC(C)(C)OC(=O)NCCCCCc1nnc(SCc2ccccc2)o1, the inhibition is reported as 56.6% (active). With O=C(c1ccc2c(Cl)c3c(nc2c1)CCCC3)N1CCN(c2ccc(F)cc2)CC1 the inhibition was 64.8% (active). In the case of Nc1ccc2c(c1)C/C(=C/c1ccco1)C2=O, the inhibition is reported as 18.6% (inactive). For Cc1ccc(CN(C(=O)CNC(=O)c2cccs2)C(C(=O)NCC2CCCO2)c2ccccc2)cc1 (stereo not given), the inhibition was 20.4% (inactive). For CCCCCCC1CCC(C(=O)Nn2c(C)nc3ccccc3c2=O)CC1 (stereo not given), the inhibition was 44.8% (inactive). In the case of COc1cc(OC)nc(-n2ncc(Br)c(Br)c2=O)n1, the inhibition is reported as 50% (active). With OC(COc1ccc2c(c1)CCC2)CN1CCN(c2ccccc2F)CC1 (stereo not given) the inhibition was 73.8% (active). With CC(C)C(C)NC(=O)COc1ccc(S(=O)(=O)N2CCOCC2)cc1[N+](=O)[O-] (stereo not given) the inhibition was 10.1% (inactive). For CCNc1ccc(Br)cc(C(=O)/C=C/c2c(Cl)cccc2Cl)c1=O, the inhibition was 39.5% (inactive). With CCCCOc1ccc(C(=O)CCN2CCCCC2)cc1 the inhibition was 41.4% (inactive). In the case of CC(C)COC(=O)Nc1nnc(SCc2ccccc2F)s1, the inhibition is reported as 49.2% (inactive). In the case of O=C(NNC(=O)c1ccc(-c2ccccc2)cc1)Nc1ccc(F)cc1F, the inhibition is reported as 20.4% (inactive). In the case of CNCc1ccccc1Sc1cc(O)ccc1O, the inhibition is reported as 26.8% (inactive). With CN(C)Cc1ccccc1COc1ccccc1 the inhibition was 23.2% (inactive). For COc1cc(NC(=O)c2cccs2)cc(OC)c1, the inhibition was 78.8% (active). In the case of Cc1ccc2c(c1)c1c3n2CCCNC3CCC1 (stereo not given), the inhibition is reported as 43.8% (inactive). With Cc1ccc(NC(=O)/C=C\C(=O)NCC(=O)O)cc1C the inhibition was 30.8% (inactive).
